From PubChem BioAssay
M1 antag = antagonists of rat M1 muscarinic receptor; Muscarinic acetylcholine receptor M1 (Rattus norvegicus), P08482; CHO-M1 cells, Fluo-4 calcium, ACh EC80 antagonist mode; hits give low values; B-score at 10 µM; actives 3.4% (n = 64,000);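 active = calcium fluorescence response, raw or row-and-column corrected B-score, differing from the plate sample mean either way at a set confidence level, mostly lower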
Target sequence (P08482 whole entry, looked up): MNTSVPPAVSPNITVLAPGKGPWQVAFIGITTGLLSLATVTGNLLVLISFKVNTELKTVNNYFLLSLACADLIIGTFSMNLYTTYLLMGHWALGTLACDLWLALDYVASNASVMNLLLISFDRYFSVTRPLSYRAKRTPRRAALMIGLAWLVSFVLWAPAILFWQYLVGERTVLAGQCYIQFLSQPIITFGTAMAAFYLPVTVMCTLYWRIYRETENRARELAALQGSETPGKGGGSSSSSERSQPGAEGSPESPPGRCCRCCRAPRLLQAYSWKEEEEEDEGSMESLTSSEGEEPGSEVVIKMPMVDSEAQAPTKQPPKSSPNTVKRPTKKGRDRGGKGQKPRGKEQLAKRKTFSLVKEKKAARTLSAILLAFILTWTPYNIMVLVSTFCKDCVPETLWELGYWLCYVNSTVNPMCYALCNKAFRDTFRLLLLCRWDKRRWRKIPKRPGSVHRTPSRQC
Fluor 339 460 = intrinsic fluorescence of library compounds, ex339/em460 – biochemical, MLSMR library, data from DPM-DC assay, artefact control, profiling panel; compound autofluorescence, ex339/em460 nm, NADH buffer; hits give high values; 1 = no-compound wells, NADH background; fluorescence fold increase at 10 µM; actives 5.5% (n = 65,000);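 active = at 10 µM, mean starting fluorescence two-fold or more over control wells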;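 note: signal is the first read of a kinetic run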
A340 absorber = compound light absorbance at 340 nm, profiling panel, artefact control, biochemical, MLSMR library, data from PS, PMK, MK assays; compound absorbance at 340 nm, fold over control; fold change at 10 µM; 65,000 tested, under 10 active; AID 708, 2007;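 active = at 10 µM dose, initial 340 nm absorbance at least 2 fold that of control wells; inactive = change under 2 fold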;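 note: initial absorbance extrapolated from kinetic A340 decline of NADH oxidation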
M1 agonist = M1 muscarinic receptor agonists, primary screen, CHO-M1 cells, Fluo-4 calcium, agonist mode; Muscarinic acetylcholine receptor M1; AID 626, 2007; actives 3% (n = 64,000); B-score at 10 µM; Fluo-4 calcium fluorescence; hits give high values;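 active = fluorescence rise, raw or as B-score row- and column-corrected plate score, outside the 99.7% band of its plate's samples, either direction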
WNV NS2B-NS3 inh = inhibitors of WNV NS2B-NS3 protease, primary screen, biochemical, fluorogenic substrate. actives 0.18% (n = 65,000). AID 577, 2007. z-score (concentration not given with the values). fluorogenic substrate Ex360/Em465; hits give low values; in the data active = z-score below about -3
BAP1 inh = inhibitors of BAP1 deubiquitinase, primary screen, biochemical, Ub-AMC fluorescence, kinetic. Ubiquitin carboxyl-terminal hydrolase BAP1 (Homo sapiens), Q92560. actives 0.48% (n = 72,000). AID 436, 2006. calls only at 20 µM. recombinant BAP1, Ub-AMC hydrolysis fluorescence kinetic; hits give low values;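 active = activity remaining at or below 50% of control, provided the compound also passes the data quality filters; inactive = the rest, including low values that fail the filters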;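 note: 100% = DMSO wells rate and 0% = substrate alone blank rate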
M1 ag confirm = rat M1 muscarinic receptor agonists, confirmation, CHO-M1 cells, Fluo-4 calcium, duplicate retest; shares compounds with M1 agonist; Fluo-4 calcium fluorescence, agonist mode; actives lie on both sides; fluorescence change (max-min) at 10 µM; actives 19% (n = 1,700); AID 1488, 2009;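 active = fluorescence change differs from the solvent-only DMSO control mean at a set confidence level in both duplicate runs; inconclusive = differs from solvent-only control mean in just one of two runs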;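 note: an EC20 dose of acetylcholine follows compound addition during the same imaging run; raw fluorescence intensity difference in instrument units with no normalization to controls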
M4 agonist ctr = agonist activity at rat M4 receptor, confirmation, counter-screen for M1 allosteric modulator project, cell-based, agonist mode; shares compounds with M1 agonist; CHO M4/Gqi5 cells, Fluo-4 calcium fluorescence; actives lie on both sides; fluorescence change (max-min) at 10 µM; actives 9% (n = 1,700);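 active = fluorescence change differing from the plate's solvent-only control wells at 99.7% confidence in both duplicates, whether higher or lower; inconclusive = differs from solvent controls in only one of two duplicates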
The depositor's hits bear a star; i = inactive; ? = inconclusive; · = not tested or not shown; + = active, no number. An excerpt weighted towards active compounds, which were near 9.7% of everything screened.

SMILES	M1 antag	Fluor 339 460	A340 absorber	M1 agonist	WNV NS2B-NS3 inh	BAP1 inh	M1 ag confirm	M4 agonist ctr
COc1ccc(NC(=O)NCCCN2CCc3ccccc3C2)cc1	-1.4	1.1	0.99	0.13	-0.68	i	·	·
CC(=O)c1ccc(OCCCC(=O)OCC(=O)N2CCN(c3ccccc3)CC2)cc1	-0.73	1.1	1	9.3*	-0.39	i	-0.8	-75
COc1cccc(C2C3CN(C)CC=C3C(C#N)=C(N)C2(C#N)C#N)c1OC (stereo not given)	0.42	1.6	1.1	87*	0.42	·	651*	605*
C=C(C)CN1CCN(c2cc(C)c(C#N)c3nc4ccccc4n23)CC1	·	·	·	·	·	i	·	·
CCOC(=O)c1cc2c(=O)n3ccccc3nc2n(CCOC)c1=NC(=O)c1ccncc1	0.069	2.2*	1.1	2.2*	·	·	-12	-34
COc1ccc(OC)c(CCNC(=O)Cn2sc3nc(C)cc(C)c3c2=O)c1	-0.49	1.2	1.1	8*	-0.66	i	?	-28
O=C1CCCC(O)=C1C=Nc1ccc(O)cc1	1.1	1.1	1.2	-0.98	0.31	i	·	·
c1ccc2c(c1)CCCN2Cc1nnc2n1CCCCC2	0.13	1.1	1	+	-0.28	·	?	-33
COc1ccc(OC)c(N(CC(=O)Nc2ccc3c(c2)OCO3)S(=O)(=O)c2ccccc2)c1	0.5	1	1	2.8*	-0.55	·	?	?
O=C(CCSc1nnc(-c2ccco2)o1)Nc1ccc(Cl)cc1	-0.43	1.1	0.99	-1.3	0.56	i	·	·
Cc1nnc(SC(C)C(=O)Nc2ccc(S(=O)(=O)N3CCCCCC3)cc2)s1 (stereo not given)	0.053	1.1	1	-2.5*	-0.5	i	?	?
Cc1ccccc1-n1nnnc1SCc1ncc(-c2ccccc2)o1	-0.35	1.1	1	-0.7	0.22	i	·	·
Cc1cc(NC(=O)CSC2=NCCS2)no1	-0.11	1.1	1	-0.15	-1.3	i	·	·
COc1ccc2c(=O)c(C(=O)NCCc3ccc(OC)c(OC)c3)c[nH]c2c1	-0.92	1.2	0.99	4.9*	-1.2	i	?	?
CC(OC(=O)c1nsc(Cl)c1Cl)C(=O)NCc1ccco1 (stereo not given)	0.52	1.1	1	-0.016	1.2	i	·	·
CC1(C)Cc2ccccc2C(CCl)=N1	·	·	·	·	·	i	·	·
COc1ccccc1NC(=O)CC1C(=O)NCCN1C(=O)Nc1ccc(Cl)c(Cl)c1 (stereo not given)	-0.28	1.1	1	-2.1*	0.45	i	?	?
COc1ccc(NCc2cc3cc(OC)ccc3[nH]c2=O)cc1	-0.002	1.9	1.1	3.8*	0.6	i	-2.2	-10
CC(C)COC(=O)NCCOC(=O)Nc1cccc(Cl)c1	-2.2*	1.1	0.99	7.5*	0.93	i	-0.81	-85*
Cc1cc(/C=N\O)c(C)n1-c1ccncc1	0.78	0.99	0.99	1.6	1.1	i	·	·
COc1ccc(CC(C(=O)Nc2cc(C)ccc2C)/C(N)=N/O)cc1 (stereo not given)	-0.4	1.1	1	2.4*	-0.6	i	?	-49
CCn1c(SCC(N)=O)nnc1-c1ccc2[nH]c(C)c(C)c2c1	-0.88	1.1	1	-2.5	-1.3	i	·	·
CCOC(=O)C1CCCN(c2cc(C)nc3cc(-c4ccc(F)cc4)nn23)C1 (stereo not given)	-3.8*	1.3	1	30*	-0.55	i	386*	-23
COCCn1c(N)c(C(=O)NCC2CCCO2)c2nc3ccccc3nc21 (stereo not given)	-0.55	2.4*	1.1	7.8*	0.36	·	-26*	?
CC(C)N(CCC#N)S(=O)(=O)c1ccc([N+](=O)[O-])cc1	·	·	·	·	·	i	·	·
SMILES	M1 antag	Fluor 339 460	A340 absorber	M1 agonist	WNV NS2B-NS3 inh	BAP1 inh	M1 ag confirm	M4 agonist ctr
COC(=O)COc1cc(C)cc2oc(=O)c(CC(=O)OC)c(C)c12	0.042	2.1*	1.1	3.1*	-0.73	i	?	-33
O=C(O)Cn1c(CC(=O)N2CCCC2)nc2ccccc21	-0.021	1	1	-0.32	0.34	i	·	·
COc1cc(C(=O)N2CCC(NC(=O)C(Cc3ccccc3C)NC(C)=O)CC2)cc(OC)c1OC (stereo not given)	-0.5	1.1	1	-0.46	-0.23	i	·	·
CCCOC(=O)c1ccc(-c2n[nH]c(=O)c3ccccc23)cc1	·	·	·	·	·	i	·	·
Cc1ccc(S(=O)(=O)NC(=O)Nc2c(C)n(C)n(-c3ccccc3)c2=O)cc1	0.24	0.8	1	0.52	-1.4	i	·	·
Cc1csc(SCCn2c(N3CCN(c4ccccc4)CC3)nc3c2c(=O)[nH]c(=O)n3C)n1	-2.5*	1.1	1	5.4*	0.27	i	?	-57
O=C(COC(=O)c1cc2ccccc2o1)c1ccccc1	0.0061	1.1	1.1	0.72	0.15	i	·	·
CC(=O)N1CCN(C2=Nc3cccc4cccc2c34)CC1	-0.69	1.6	1.1	9.5*	0.78	i	101*	92*
CCOC(=O)c1cc(-c2ccncc2)nc2c1c(C)nn2-c1ccccn1	-0.28	1.5	1.1	0.55	-0.49	i	·	·
CCOc1ccc(NC(=O)c2ccc(OC)cc2)c([N+](=O)[O-])c1	·	·	·	·	·	i	·	·
COc1cc(C(=O)Nc2ccc3c(c2)OCCO3)ccc1OC(C)C	0.73	1.1	1	3.7*	-0.75	i	-25	-40
CC1SC2(OC1=O)C1CC3CC(C1)CC2C3 (stereo not given)	·	·	·	·	·	i	·	·
CN(C)c1ccc(N=Cc2nc(-c3ccccc3)oc2O)cc1	0.074	1	1.1	21*	0.74	i	147*	61
Cc1sc(NC(=O)CSc2nnc(COc3ccccc3)n2C)c(C#N)c1C	-0.17	2.1*	1	2.4*	2.6	i	?	-51
COC(=O)C1=C(C)NC(=O)NC1c1ccc(OCc2ccccc2)c(OC)c1 (stereo not given)	·	·	·	·	·	i	·	·
CCc1nnc(N2CCN(c3ncnc4c3oc3ccccc34)CC2)s1	-4*	1.1	1.1	9.9*	-1.5	i	1.8	-49
O=C(Nc1ccc(Cl)cc1)NC1CCCC1Cc1ccco1 (stereo not given)	-2.1*	1.2	1	4.8*	-4.8*	i	?	-38
